CYP2C19 inh: human CYP2C19 inhibition. inhibition, % at 5 µM. CYP2C19 Supersomes, luciferin-H EGE luminescence, 30 min. AID 778. 96,000 compounds, 21% hits. P33261;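 active means CYP2C19 inhibition above a set limit at 5 µM in the primary screen, cut at about 50% in these data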
CYP2C9 activ: activators of human CYP2C9; 96,000 compounds, 1.4% hits; activation factor at 5 µM; P11712; recombinant CYP2C9, luciferin-H conversion, luminescence; hits give high values; factor 1 = untreated enzyme, 0 = blocked;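 active means activation factor of 2 or more for CYP2C9 at a 5 µM dose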
Target sequence (P11712 whole entry, looked up): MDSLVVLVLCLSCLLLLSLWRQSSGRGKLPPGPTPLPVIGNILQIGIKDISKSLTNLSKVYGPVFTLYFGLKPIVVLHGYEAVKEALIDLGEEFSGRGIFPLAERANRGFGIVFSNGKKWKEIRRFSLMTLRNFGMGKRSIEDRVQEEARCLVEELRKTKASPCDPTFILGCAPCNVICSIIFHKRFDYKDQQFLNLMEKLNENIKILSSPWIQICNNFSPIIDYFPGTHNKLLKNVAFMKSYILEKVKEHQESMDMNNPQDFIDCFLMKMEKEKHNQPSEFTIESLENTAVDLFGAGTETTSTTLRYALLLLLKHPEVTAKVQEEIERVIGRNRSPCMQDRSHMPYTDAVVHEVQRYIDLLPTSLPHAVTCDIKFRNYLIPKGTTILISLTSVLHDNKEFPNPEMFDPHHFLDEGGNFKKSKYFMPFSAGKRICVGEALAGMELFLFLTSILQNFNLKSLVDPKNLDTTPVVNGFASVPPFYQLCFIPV
CYP2C19 activ: activators of human cytochrome P450 2C19. P33261. recombinant CYP2C19, luciferin-H EGE luminescence; hits give high values; 0 = fully inhibited enzyme, 1 = untreated enzyme. activation factor at 5 µM. 96,000 tested, under 10 active. AID 1025;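 active means activation factor of at least 2 at 5 µM in the primary screen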
PostGolgi yeast: growth inhibition of a yeast mutant, post-Golgi transport screen. 98,000 compounds, 0.9% hits. post-Golgi transport phenotypic cell assay. inhibition, % at 10 µM;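 further: yeast cells grown in 1536-well plates; yeast grown about 18 h at 30C before absorbance read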
CYP2C9 inh: inhibitors of human CYP2C9. P11712. CYP2C9 Supersomes, luciferin-H conversion, luminescence. inhibition, % at 5 µM. 96,000 compounds, 20% hits. AID 777;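 active means blocking of liver enzyme CYP2C9 beyond about 50% at 5 µM, limit read from the data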
PostGolgi ctrl: yeast control strain growth, post-Golgi counter-screen; 98,000 compounds, 5% hits; inhibition, % at 10 µM; efflux-deficient yeast background strain, growth absorbance A615, 16 h
Numbers stand for hits; n = inactive; x = no result shown. This is a sample that favours compounds with a hit; in the whole collection about 32% have one here. Unless noted, no stated cut-off is given here; in the data, active means inhibition above about 30%; inactive means the rest.

SMILES | CYP2C19 inh | CYP2C9 activ | CYP2C19 activ | PostGolgi yeast | CYP2C9 inh | PostGolgi ctrl
O=c1nc(N2CCOCC2)ccn1Cc1ccc(Br)cc1 | n | n | n | n | n | n
CC(=O)c1cccc(NC(=O)CN2C(=O)COc3ccc(Cl)cc32)c1 | n | n | n | n | 62 | n
Nc1c(S(=O)(=O)c2cccs2)c2nc3ccccc3nc2n1Cc1cccs1 | n | n | n | n | n | n
CN1CCc2nc(SCCOc3ccccc3)c(C#N)cc2C1 | 91 | n | n | n | n | n
COC(=O)c1sccc1OC(C)C(C)=O (stereo not given) | n | n | n | n | n | n
Cc1cc(C(=O)CN2C(=O)NC3(CCCc4ccccc43)C2=O)c(C)n1Cc1ccccc1 (stereo not given) | 56.3 | n | n | n | 70.6 | n
c1cncc(-c2nn3c(Cn4cnc5ccccc54)nnc3s2)c1 | n | n | n | n | n | n
O=C(NCc1csc(-c2ccccc2)n1)c1ccco1 | 83.8 | n | n | n | n | n
CCN(CC)S(=O)(=O)c1cc(-c2nnc(-c3ccc(Br)cc3)o2)ccc1Cl | n | n | n | n | 60.4 | n
O=C(NCCCN1CCCC1=O)c1cc(=O)c2ccccc2o1 | n | n | n | n | n | n
Cc1ccc(C)c(NC(=O)CCc2ccc(S(=O)(=O)NC3CCCCC3)cc2)c1 | 83.9 | n | n | n | 76.2 | n
Cc1ccc2[nH]c3c(c2c1)CN(C(=O)CN1CCN(c2ccccn2)CC1)CC3 | n | n | n | n | n | n
CCCn1nnc(NC(=O)c2ccco2)n1 | n | n | n | n | n | n
CCc1cc(=O)oc2cc(C)cc(OC(=O)c3ccco3)c12 | 66 | n | n | n | n | n
C[N+](C)(C)C/C=C1/COCO1 | n | n | n | n | n | n
COc1cc2ccccc2c2c1CCCC2=O | 59 | n | n | n | n | n
O=C(OCC#CCSc1nnc(-c2ccccc2)o1)c1ccco1 | 88 | n | n | n | 58 | n
CN(C)c1ccc(-c2ccncc2)cc1 | 98 | n | n | x | n | x
CC(C)OC(=S)N/C(=N\S(=O)(=O)c1ccccc1)c1ccccc1 | n | n | n | n | 61 | n
CC(C)C(NS(=O)(=O)c1ccc(Br)s1)C(=O)O (stereo not given) | n | n | n | n | n | n
CC1CCN(c2nc3ccccc3nc2N2CCC(C)CC2)CC1 | n | n | n | n | n | n
N/C(=N\OC(=O)C1CCCCC1)c1cccc([N+](=O)[O-])c1 | n | n | n | n | n | n
O=C(Oc1c(-c2ccccc2)oc2ccccc2c1=O)c1ccccc1 | n | n | n | n | n | n
O=C(Nc1nnc(C2CCCCC2)s1)c1ccco1 | n | n | n | n | n | n
COc1ccc(NC(=O)NC(C)c2ccncc2)cc1OC (stereo not given) | n | n | n | n | 60 | n
SMILES | CYP2C19 inh | CYP2C9 activ | CYP2C19 activ | PostGolgi yeast | CYP2C9 inh | PostGolgi ctrl
Cc1ccc(Nc2cc(-n3nc(C)cc3C)ncn2)c(C)c1 | 54 | n | n | n | n | n
S=c1[nH]ncn1/N=C/c1ccccc1 | n | n | n | n | n | n
CCC(C)NS(=O)(=O)c1ccc(OC)c(Cl)c1Cl (stereo not given) | 70 | n | n | n | n | n
CCn1c(O)c(N=NC(=O)CNC(=O)/C=C/c2ccco2)c2ccccc21 | 50 | n | n | n | 65 | n
Cn1c(=O)oc2cc(S(=O)(=O)N3CCCC(C(=O)NCc4ccc5c(c4)OCO5)C3)ccc21 (stereo not given) | n | n | n | n | 67.8 | n
O=C(CC(c1ccccc1)c1ccccc1)OCn1nnc2ccccc2c1=O | 85 | n | n | n | 95 | n
CC(=O)c1c(N2CCN(Cc3ccc4c(c3)OCO4)CC2)nc(=S)n(-c2ccccc2)c1C | n | n | n | n | n | n
Cn1nnc(-c2ccc(OCc3ccccc3F)cc2)n1 | 66 | n | n | n | n | n
CC(C)NC(=O)COC(=O)c1ccccc1Oc1ccccc1 | 86.8 | n | n | n | 72.5 | n
Cc1ccc(S(=O)(=O)n2nc(C)cc2C)cc1 | n | n | n | n | n | n
O=C(c1ccc(Cl)s1)N1CCN(c2nc3ccccc3s2)CC1 | n | n | n | n | n | n

Screens from PubChem BioAssay.
